In PubChem BioAssay AID2315 (National Center for Advancing Translational Sciences (NCATS), 2010):
Out of some 290,000 compounds screened, about 27,000 (9.3%) were called active. This is one part of a sample in which actives are shown more often than they occur. Unmarked numbers belong to inactive results. No stated cut-off is given here; in the data, active means inhibition mostly above about 28% (no sharp cut-off); inactive means mostly below about 43%.

Test: A qHTS for Small Molecule Inhibitors of Shiga Toxin; further: 0% is about no effect
Details: Vero cells, Shiga toxin protein synthesis inhibition reporter; at 38.7 µM, hits give high values
In the case of `Cc1ccc(NC(=S)Nc2ncccc2C)c(C)c1`, the inhibition is reported as 54.2% (active). Compound `CNC(=O)[C@]1(C(F)(F)F)C[C@H](CCc2ccccc2)CCCO1` has an inhibition of 32.4%. Work on `CCCCCN1CC(O)=C(c2nc(-c3ccc(Cl)cc3)cs2)C1=N` yielded an inhibition of 23.2%. Compound `COc1cc(C(=O)NCCOC(=O)c2cccc(N(C)C)c2)cc(OC)c1OC` has an inhibition of -2.34%. With `O=C(Nc1ccccc1Cl)c1ccc2nsnc2c1` the inhibition was 102% (active). Compound `COc1ccc(N2CCN(C3CCCCC3NS(=O)(=O)c3ccccc3)CC2)cc1` (stereo not drawn) has an inhibition of -5.29%. Compound `O=C(Nc1nnc(SCc2ccccc2)s1)c1ccco1` has an inhibition of 55.6%. With `CNC(=O)COC(=O)c1cc(-c2ccc(OC)cc2)nc2ccccc12` the inhibition was 54.5% (active). Compound `CCCc1ccc(OCC(=O)NNC(=S)NC(=O)c2ccco2)cc1` has an inhibition of -7.48%. With `C=C1/C(=C\C=C2\CCCC3(C)C2CCC3C(C)/C=C/C(O)C2CC2)CC(O)CC1O` (stereo not drawn) the inhibition was -5.18%. In the case of `C=CCNc1cnn(-c2ccc(C)cc2)c(=O)c1Cl`, the inhibition is reported as 127% (active). For `COc1cccc(CNC(=O)Cc2csc(Nc3nc(=S)[nH]c4ccccc34)n2)c1`, the inhibition was 1.99%. For `COc1cc(C(=O)N/C(=C\c2cn(C)c3ccccc23)C(=O)N2CCOCC2)cc(OC)c1OC`, the inhibition was -2.55%. In the case of `CSc1ccccc1OCc1cc(C(=O)N2C[C@H]3CC[C@H]2C3)no1`, the inhibition is reported as 108% (active). With `CCc1cccc(C)c1N1C(=O)CN(Cc2ccccc2)C1=S` the inhibition was -3.04%. `Cc1[nH]c(C)c(S(=O)(=O)N2CCN(c3cccc(C(F)(F)F)c3)CC2)c1C(=O)N1CCCC1` showed an inhibition of -8.08%. `CCn1c(=O)n(CC)c2cc(N3CCCC3)c(NC(=O)c3ccccc3Br)cc21` showed an inhibition of -6.78%. Compound `COc1cc2c(cc1/C=C1/NC(=O)N(c3ccccc3)C1=O)OCO2` has an inhibition of 24.2%. For `COc1cc(NC(=O)Nc2ccc(C)cc2)cc([N+](=O)[O-])c1`, the inhibition was -2.21% (active). In the case of `Cc1ccc(-c2noc(C3CCCN(C(=O)c4cccc(Cl)c4)C3)n2)o1` (stereo not drawn), the inhibition is reported as 69.1% (active). `O=C(Cc1ccc(Cl)cc1)NCc1nc(-c2ccccc2)no1` gave an inhibition of -5.48%. Work on `O=C(CCc1ccccc1)NNC(=O)c1ccc(Br)cc1` yielded an inhibition of 34.5%. For `COc1ccc(C2=NN(c3nc4ccccc4s3)C(=O)C2)cc1`, the inhibition was 72.3% (active). Compound `COc1ccc(-c2cc(C(=O)n3cnc4ccccc43)c3ccccc3n2)cc1` has an inhibition of 6.77%. Compound `C[C@H](NC(=O)c1nc[nH]c1C(=O)NCC(=O)OC(C)(C)C)C(=O)OCc1ccccc1` has an inhibition of -5.08%. Work on `CC(C)(C)Nc1c(N)c(=O)oc2ccccc12` yielded an inhibition of 10.6%. Compound `Cc1cc(C(=O)NCCc2ccc(Cl)cc2)n(-c2ccccc2)n1` has an inhibition of -4.98%. `C=CCn1cc(Cl)cc(C(=O)Nc2ccccc2)c1=O` gave an inhibition of 16.8%. Compound `O=C(Nc1ccc2ccccc2c1)Nc1ccc2snnc2c1` has an inhibition of 1.94%. In the case of `O=C(Nc1cccc(Cl)c1)OCc1ccccn1`, the inhibition is reported as 98% (active). Work on `CCc1cccc(C)c1NS(=O)(=O)c1cc(Br)cnc1N` yielded an inhibition of -8.52%. `O=C(NCCc1ccccc1Cl)C1CCC(=O)N(CCCc2ccccc2)C1` (stereo not drawn) gave an inhibition of -7.04%. In the case of `O=C(CC1NCCNC1=O)Nc1ccc(Oc2ccccc2)cc1` (stereo not drawn), the inhibition is reported as 61.1% (active). In the case of `COc1ccc(OC)c(/C=C/C(=O)OCC(=O)Nc2ccc3c(c2)OCCO3)c1`, the inhibition is reported as -11%. In the case of `Brc1ccc(-c2n(-c3ccccn3)c3ccccc3[n+]2-c2ccccn2)cc1`, the inhibition is reported as 12.9%. With `Cc1ccc(N2CC(C(=O)NCCS(=O)(=O)N3CCN(c4ccccc4)CC3)CC2=O)cc1` (stereo not drawn) the inhibition was 4.33%. In the case of `O=C(CSc1nnc(-c2c[nH]c3ccccc23)o1)c1ccccc1`, the inhibition is reported as 22.5% (active). For `COc1ccc(C(=O)CC2C(=O)N(C)C(=O)N(C)C2=O)cc1`, the inhibition was 13.8%. With `CCC(C)[C@H]1COCCS(=O)(=O)N1Cc1ccc(C)cc1` (stereo partly drawn) the inhibition was -2.97%. Work on `CCOCCCNC(=O)C1(O)c2cc(Br)ccc2NC(=O)N1c1ccc(C)c(C)c1` (stereo not drawn) yielded an inhibition of -7.51%. Compound `CC(C(=O)NCCc1ccc(S(N)(=O)=O)cc1)N1C(=O)CC(C)(C)Sc2ccccc21` (stereo not drawn) has an inhibition of -10.5%. With `O=C(Nc1ccc2c(c1)CCC2)c1ccc(Br)s1` the inhibition was 112% (active). With `CC(=O)c1ccc(N2CCN(CC(O)c3ccccc3)CC2)cc1` (stereo not drawn) the inhibition was 26.5%. Work on `O=C(c1cc(S(=O)(=O)N2CCOCC2)ccc1Cl)N1CCOCC1` yielded an inhibition of -6.61%. With `O=C(Cc1ccc(F)cc1)NC1CCCC1` the inhibition was -4.53%. In the case of `COCC(=O)N1CCCC(C(=O)c2ccc(C(F)(F)F)cc2)C1` (stereo not drawn), the inhibition is reported as -8.8%. `Cc1ccc(OCC(=O)Nc2ccc(-c3nc4ncccc4o3)cc2)cc1` gave an inhibition of 2.45%. `COc1ccc(C(=O)NC(=S)NNC(=O)CCc2ccccc2)cc1` gave an inhibition of 18.3%.
